Laboratory results taken from PubChem BioAssay AID736 (The Scripps Research Institute Molecular Screening Center, 2007).
About 210 (0.22%) of roughly 97,000 compounds were called active. This is one part of a sample in which actives are shown more often than they occur. Rule as the data show it: active = inhibition above about 45%; inactive = the rest.

target: Sphingosine 1-phosphate receptor 2 (Homo sapiens) (UniProt O95136); assay: blockers of S1P2 receptor signalling – cell-based, primary screen (AID 736); conditions: cell-based S1P2 antagonist assay, at 5 µM, hits give high values;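 also: CRE beta-lactamase reporter cells expressing human S1P2 stimulated with S1P; 0% = agonist at EC80 alone and 100% = agonist plus reference antagonist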
Sequence (O95136 whole entry, looked up): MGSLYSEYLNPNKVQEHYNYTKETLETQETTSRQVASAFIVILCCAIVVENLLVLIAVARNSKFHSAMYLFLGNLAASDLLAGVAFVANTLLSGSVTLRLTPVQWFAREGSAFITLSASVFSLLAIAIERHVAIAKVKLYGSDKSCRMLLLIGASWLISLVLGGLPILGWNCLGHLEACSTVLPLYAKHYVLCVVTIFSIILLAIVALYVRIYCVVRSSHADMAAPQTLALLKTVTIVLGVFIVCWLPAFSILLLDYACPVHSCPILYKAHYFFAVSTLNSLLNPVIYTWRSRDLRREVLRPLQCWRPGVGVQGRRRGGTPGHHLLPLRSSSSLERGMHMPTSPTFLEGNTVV

inhibition, inactive:
CC(=O)NS(=O)(=O)c1ccc(NC(=S)NC(=O)C(C)(C)C)cc1 1.69%, CCCCCCCC(=O)NC(Nc1ccccc1OC)C(Cl)(Cl)Cl (stereo not given) -5.42%, O=C(NCCCCCCNC(=O)NCc1ccco1)NCc1ccco1 -14.7%, Cc1cc(C)n2nc(C(=O)NC(C)(C)C)nc2n1 -24.4%, CC1(C)C2CCC13CS(=O)(=O)NC3C2 (stereo not given) 2.66%, CCOC(=O)c1c(NC(=O)c2ccc(N3CCOCC3)c([N+](=O)[O-])c2)sc(C)c1C -6.51%, O=C(Nc1ccc(Cl)cc1)c1ccsn1 11.1%, CCc1nnc(NC(=O)CSc2nc3ccccc3c(=O)n2CCCOC)s1 2.95%, COc1ccc(Br)cc1CN1CCN(C(=O)c2cccc(OC)c2OC)CC1 -12.2%, COc1ccc(C(=O)Nc2nc(-c3ccc(S(=O)(=O)N4CCOCC4)cc3)cs2)cc1 19.7%, CCN(CC)C(=O)CSc1nc2ccccc2o1 3.55%, CCCSC(=S)NC1CCS(=O)(=O)C1 (stereo not given) 15.8%, O=C(CCCN1C(=O)c2cccc3cccc(c23)C1=O)N1CCN(Cc2ccc3c(c2)OCO3)CC1 13.4%, CCOc1ccc(C(O)Cc2nc3ccccc3n2C)cc1 (stereo not given) -0.2%, O=C(CCS(=O)(=O)c1cccc2nsnc12)N1CCN(c2ccccc2F)CC1 11.1%, CC1CC(C)CN(CC(=O)N2c3ccccc3CCc3ccccc32)C1 (stereo not given) 3.76%, O=C1Cc2ccccc2Sc2ccc(Cl)cc21 1.39%, Cc1cc(-c2ccc(/C=N/n3cnnc3)o2)c([N+](=O)[O-])cc1C 1.7%, Clc1ccc(Cl)c(Oc2ccc(Oc3nc(Cl)ccc3Cl)cc2)n1 -3.25%, Cc1nn(Cc2ccc(F)cc2)c(C)c1NC(=O)c1noc2c1CCc1ccccc1-2 2.56%, COc1cccc(NC(=O)Cc2ccc(C)cc2)c1 -17%, CC(=O)Oc1ccc(C(C)=O)c2c1OCCO2 -13%, Cc1ccccc1-n1nc(C)c2cc(C(=O)NC3CC3)sc21 2.59%, CCOc1c(Br)cc(/C=C2\C(=O)N(CCC#N)N=C2C)cc1OC -33.3%, Cc1ccc(/C=N/NC(=O)C2=NNC(c3ccccc3)(c3ccccc3)C2)c(O)c1 -25.5%, CCn1c(CNC(=O)c2ccccc2)nnc1SCC(=O)N1CCN(c2ccccc2)CC1 2.56%, COC(=O)c1cccc(-n2[nH]nnc2=S)c1 15.5%, CC(N)C12CC3CC(CC(O)(C3)C1)C2 (stereo not given) -17.7%, CCc1ccc(C2C(C#N)=C(N)Oc3n[nH]c(CC(=O)OC)c32)cc1 (stereo not given) -30.6%, O=C(CSCc1c(Cl)cccc1Cl)NN1C(=O)c2ccccc2C1=O 7.21%, CC(=O)N1CCCc2cc(S(=O)(=O)CCC(=O)N3CCN(c4ccccc4)CC3)ccc21 0.06%, Cc1ccc(-c2cnc(NC(=O)CCC(=O)N(C)Cc3ccccc3)n2C)cc1 15.9%, CSc1nc(N(C)NC(=O)c2cccc(C)c2)c2ccccc2n1 5.9%, O=C(Nc1cccc2ncccc12)C(Cl)(Cl)Cl 7.55%, Cc1ccc(CN(C(=O)c2sc3ccccc3c2Cl)C2CCS(=O)(=O)C2)cc1 (stereo not given) 15.7%, CCOc1ccc(-n2c(N)c(C(=O)NCC3CCCO3)sc2=S)cc1 (stereo not given) 1.44%, CC(C)(C)c1ccc(C(=O)CSc2ncn[nH]2)cc1 19.4%, COc1ccc(-c2noc(CSc3ccc(C)cc3)n2)cc1 8.11%, Cc1ccc(S(=O)(=O)NCCSC(C)(C)C)cc1 -2.88%, Fc1ccc(-n2c(Cc3ccccc3)nnc2SCc2nc(-c3ccc(Cl)cc3)no2)cc1 -18.9%, CCn1c2ccccc2c2cc(NC(=S)N3CCOCC3)ccc21 7.28%, O=C(Nc1nccs1)C1CCN(S(=O)(=O)c2ccc(Cl)c(C(F)(F)F)c2)CC1 13.1%, CCN1CCN(CCCCOc2ccccc2F)CC1 -15.3%, O=C(/C=C/c1ccc(Cl)cc1Cl)c1cccnc1 -15.8%, CS(=O)(=O)N1CCN(c2ccc(C(=O)NC3C4CC5CC(C4)CC3C5)cc2[N+](=O)[O-])CC1 (stereo not given) -2.62%, O=C(Nc1cccc(-c2nc3ncccc3o2)c1)c1ccco1 -19.4%, c1ccc(CC2CCN(c3nc4ccccc4n4cnnc34)CC2)cc1 -5.6%, O=C(NCCCN1CCCCC1)c1ccc2c(c1)NC(=O)C(N1CCOCC1)S2 (stereo not given) 14.6%, O=C(CCNS(=O)(=O)c1ccccc1C(F)(F)F)NCc1ccc2c(c1)OCO2 -42.1%, CCC(C)NC(=O)CSC1=Nc2ccccc2C2=NC(CCC(=O)NCc3ccco3)C(=O)N12 (stereo not given) 1.95%, Cc1[nH]n(-c2ccc(Cl)cc2)c(=O)c1/C=N/n1c(C)nc2ccccc2c1=O 2.28%, CCCCc1nnc(NC(=O)CS(=O)(=O)Cc2ccccc2)s1 11.7%, COc1ccc(C2C(C(C)=O)=C(O)C(=O)N2Cc2cccnc2)cc1 (stereo not given) 5.26%, O=C(COc1ccc(Cl)cc1)NCCSc1ccccc1 -5.9%, CCc1ccccc1NC(=O)/C(=C/c1ccccc1)c1ccccc1 9.77%, Cc1csc(OCC(=O)Nc2ccc(C)c(C)c2)n1 6.53%, O=c1cc(CN2CCN(c3cccc(Cl)c3)CC2)c2cc3c(cc2o1)CCCC3 2.36%, O=C(Nc1nccs1)c1cc(S(=O)(=O)N2CCOCC2)c(Cl)cc1Cl 0.95%, CC(C)(C)n1nnnc1C(c1ccc(F)cc1)N1CCN(Cc2ccc3c(c2)OCO3)CC1 (stereo not given) 9.67%, CCCCNC(=O)C1CCCNC1=O (stereo not given) 0.22%, COc1cccc(N2CCN(C3CC(=O)N(c4ccc(Cl)cc4)C3=O)CC2)c1 (stereo not given) -1.94%, Cc1ccc(O/C=C2\OC(=O)c3ccccc32)cc1 -18.2%, CCOc1cc(-c2cc(-c3ccc(OC)cc3)nc(N)c2C#N)ccc1O -25.8%, c1cnc(Nc2nc(-c3ccc4ccccc4c3)cs2)nc1 10.4%, CCn1c(SCc2ccc(C)cc2)nnc1-c1nn(-c2ccccc2)ccc1=O 7.22%, CC(=O)Nc1cc(C(=O)O)ccc1S(=O)(=O)c1ccc(Cl)cc1 3.81%, CCN(CC)CCn1c2ccc(Cl)cc2c2nc(C)sc21 -30.3%, Cc1cc(C=O)c(C)n1-c1ccc(NC2CCCCC2)c([N+](=O)[O-])c1 4.51%, Cc1cc2nc(SCCN3CCOCC3)[nH]c2cc1C 6.34%, O=C(/C=C/c1cc2c(cc1Br)OCO2)NCc1ccc(Cl)cc1 12.8%, O=c1cc(N2CCN(Cc3ccccc3)CC2)c(-c2ccccc2)n[nH]1 11.6%, CCCCCCC(=O)Nc1nc(C)c(-c2csc(Nc3cc(Cl)ccc3OC)n2)s1 8.39%, Cc1ccc(N2CCN(/N=C/c3cccs3)CC2)cc1 22.6%, COc1ccc(Cl)cc1NC(=O)CN(C)C(=O)CNC(=O)C12CC3CC(CC(C3)C1)C2 -3.56%, COc1ccc(N(CC(=O)N/N=C/c2cccc3c2OCCO3)S(=O)(=O)c2ccc(NC(C)=O)cc2)cc1 10.2%, COc1ccc(/C=C(\NC(=O)c2ccc(OC)c(OC)c2)C(=O)NCCc2c[nH]c3ccccc23)cc1 8.6%, CCSc1nnc(NC(=O)c2ccc(C)cc2)s1 0.05%, CCOC(=O)c1cc2ccccc2nc1C -7.13%, O=C1C(Cl)=C(N2CCOCC2)C(=O)N1c1ccccc1 11.4%, O=C1COc2ccc(NC(=O)N3CCN(c4ccc(F)cc4)CC3)cc2N1 9.28%, COc1ccccc1NC(=O)/C=C/C(N)=O -12.8%, Cc1cc(N2CCN(Cc3ccc4c(c3)OCO4)CC2)n2ncnc2n1 13.4%, O=C(O)c1cccnc1NC1CCCC1 -6.46%, COc1cccc(/C=N\Nc2nncc(-c3ccccc3)n2)c1 20.6%, Cc1nn(C(C)CC(=O)O)c(C)c1C (stereo not given) -0.29%, CC1CCN(C(=O)CN(c2ccc(Oc3ccccc3)cc2)S(C)(=O)=O)CC1 -1.57%, Cc1onc(-c2ccccc2Cl)c1C(=O)OCC(=O)c1ccccc1 -10%, CC(N=Cc1nc(-c2ccccc2)oc1O)c1ccccc1 (stereo not given) -15.5%, COc1ccc(Nc2ncc(C(=O)N3CCN(c4ccccc4OC)CC3)c3ccccc23)cc1 -4.51%, Cc1ccc(CNC(=O)c2ccccc2CCc2ccccc2)cc1 -23.4%, CS(=O)(=O)Nc1cccc(C2=NN(S(=O)(=O)c3ccccc3)C(c3cccs3)C2)c1 (stereo not given) 21.1%, CC(C)(C)c1ccc(C(=O)NNC(=O)Cc2ccccc2)cc1 -7.08%, CC(=O)c1ccc2c(c1)c1ccccc1n2CC(C)C -13.4%, Cc1ccc(-n2nc3cc(C)c(NC(=O)c4cccnc4)cc3n2)cc1 3.29%, CCN(CC)Cc1csc2ccc(Br)cc12 -1.56%, Cc1nc2ccccc2cc1O -18.9%

inhibition, active:
CC(C)OCCCNc1ncnc2c1[nH]c1ccc(F)cc12 65.9%, Fc1ccc2[nH]c3c(N4CCN(Cc5ccc6c(c5)OCO6)CC4)ncnc3c2c1 80.7%, COC(=O)CN(C(=S)Nc1ccc(Cl)cc1)C1CC(=O)N(c2ccc(OC)cc2)C1=O (stereo not given) 54.6%, O=C(/C=C/Sc1ncn[nH]1)c1ccc(Cl)cc1 59.7%
